Assay results: PubChem BioAssay (EPA / NIEHS)
Inconclusive results are not listed. The source made the active and inactive calls. How the source made its calls: active means hit-call score of the fitted dose curve at least 0.9, where 1 is the maximum; inconclusive means response in the unintended direction; inactive means score below 0.9.

Read-out: alkyl and aryl transferase (GSTA2), GSTA2 (gene 2939)
Experiment: CLD_GSTA2_6hr: CellzDirect (CLD) Gene Expression Assay for alkyl and aryl transferase (GSTA2) at 6 hours (AID 2283666)
Experimental: CLD_6hr is a cell-based, multiplexed-readout assay that uses hepatocyte, a human liver primary cell, with measurements taken at 6 hours after chemical dosing in a 96-well plate.CLD_GSTA2_6hr is one of 16 assay component(s) measured or calculated from the CLD_6hr assay. It is designed to make measurements of mRNA induction, a form of inducible reporter, as detected with chemiluminescence signals by Quantitative Nuclease Protection Assay (qNPA) technology.Data from the assay component CLD_GSTA2_6hr was analyzed at the endpoint, CLD_GSTA2_6hr, in the positive analysis fitting direction relative to DMSO as the negative control and baseline of activity. Using a type of inducible reporter, gain-of-signal activity can be used to understand changes in the reporter gene as they relate to the gene GSTA2. Furthermore, this assay endpoint can be referred to as a primary readout. To generalize the intended target to other relatable targets, this assay endpoint is annotated to the transferase intended target family, where subfamily is alkyl and aryl transferase.
Human hepatocyte cultures were treated daily for two consecutive days with fresh dosing solutions containing appropriate concentrations of the 320 ToxCast chemicals (chemical identities were blinded to CellzDirect and other ToxCast collaborators), vehicle control (0.2% DMSO), and positive control inducers as summarized in Table 1. Due to the large number of treatment groups and chemicals examined, the ToxCast chemicals were divided into two groups (spanning two independent cultures of hepatocytes from separate donor preparations (Hu778: ToxCast plates 1 and 2; Hu776: ToxCast plates 3 and 4). Each preparation of human hepatocyte cultures was treated with respective vehicle control, medium only control, set of six positive controls/reference chemicals for the five hepatic receptor pathways, and a subset of eight of the ToxCast chemicals (indoxacarb, pyrithiobac-sodium, norflurazon, cyhalofop-butyl, methomyl, thiram, acetochlor, and propiconazole). These replicate data, coupled with internal replicates designed within the blinded ToxCast chemical library, provided additional data to evaluate interindividual differences between hepatocyte preparations and their potential impact on chemical profiles.Cell morphology and integrity were evaluated using phase-contrast microscopy as an indicator of hepatocyte cell health (Tyson & Green, 1987). Cultures for each treatment group (i.e., media, vehicle [0.2% DMSO], positive control inducers [multiple concentrations], and the ToxCast chemicals [multiple concentrations]) were observed and cell morphology was assessed relative to vehicle control cultures at each harvest time point (0, 6, 24, or 48 h). […] Images were evaluated at the conclusion of the study to assess changes in cell integrity and account for the effects of chemical exposure on uncharacteristic changes in concentration-dependent gene expression profiles. The results from these determinations of apparent cytotoxicity were annotated (yes/no) alongside the corresponding qNPA data for reference.At the conclusion of each treatment period, hepatocyte cultures (96-well) were washed with 1 volume of HBSS, lysed by addition of 25 ul ArrayPlate lysis buffer (HTG, Tucson, AZ), and 70 ul/well of Denaturation Oil, denatured by incubation at 95C for 10 min, and frozen at approximately -70C until analysis by nuclease protection assay (qNPA) (Roberts et al., 2007). For qNPA analysis, cell lysates were thawed at 50C for approximately 30 min, qNPA probes were added, and samples were incubated at 95C for 10 min to begin the detection process by denaturing the target RNA, dissociating the duplexes and secondary structure hybridization. At the conclusion of the hybridization period, S1 nuclease reagent was added to each sample to digest all nonprotected nucleotides at 50C for 60-90 min. […]

Q: With `COc1nc(C)nc(NC(=O)NS(=O)(=O)c2ccccc2CCC(F)(F)F)n1` as the compound, how does the outcome read?
A: Its outcome is “inactive”.

Q: Which outcome does the source give for `N#Cc1nn(-c2c(Cl)cc(C(F)(F)F)cc2Cl)c(N)c1S(=O)C(F)(F)F` (stereo not drawn) here?
A: Its outcome is “inactive”.

Q: With `Oc1ccccc1-c1ccccc1` as the compound, how does the outcome read?
A: The outcome was “inactive”.

Q: With `Cc1c(F)c(F)c(COC(=O)C2C(/C=C(\Cl)C(F)(F)F)C2(C)C)c(F)c1F` (stereo not drawn) as the compound, how does the outcome read?
A: Its outcome is “inactive”.

Q: Which outcome does the source give for `CO/C=C(/C(=O)OC)c1ccccc1Oc1cc(Oc2ccccc2C#N)ncn1` here?
A: Its outcome is “inactive”.

Q: How did the outcome turn out when `CNC(=O)ON=CC(C)(C)SC` was run?
A: Its outcome is “inactive”.

Q: With `CCON=C(CC)C1=C(O)CC(c2c(C)cc(C)cc2C)CC1=O` (stereo not drawn) as the compound, how does the outcome read?
A: The outcome was “inactive”.

Q: Which outcome does the source give for `Cc1cc(Cl)ccc1OCC(=O)O` here?
A: The outcome was “inactive”.

Q: For `CC(C)(C)c1ccc(CSc2cnn(C(C)(C)C)c(=O)c2Cl)cc1`, which outcome is on record?
A: Its outcome is “inactive”.

Q: For `C#CCOS(=O)OC1CCCCC1Oc1ccc(C(C)(C)C)cc1` (stereo not drawn), which outcome is on record?
A: Its outcome is “inactive”.

Q: For `COc1nc(NC(C)C)nc(NC(C)C)n1`, which outcome is on record?
A: Its outcome is “inactive”.

Q: With `CCCCNC(=O)OCC#CI` as the compound, how does the outcome read?
A: The outcome was “inactive”.

Q: With `COC(=O)C=C(C)OP(=O)(OC)OC` as the compound, how does the outcome read?
A: Its outcome is “inactive”.

Q: How did the outcome turn out when `CCc1nn(C)c(C(=O)NCc2ccc(C(C)(C)C)cc2)c1Cl` was run?
A: Its outcome is “inactive”.

Q: Which outcome does the source give for `O=C(O)c1nc(Cl)ccc1Cl` here?
A: Its outcome is “inactive”.

Q: With `COc1nc(C)nc(NC(=O)NS(=O)(=O)c2ccccc2Cl)n1` as the compound, how does the outcome read?
A: The outcome was “inactive”.

Q: `O=C(O)COc1nc(Cl)c(Cl)cc1Cl` was tested. Which outcome did it give?
A: Its outcome is “inactive”.

Q: How did the outcome turn out when `N#Cc1cc(Br)c(O)c(Br)c1` was run?
A: Its outcome is “inactive”.

Q: How did the outcome turn out when `CC(Oc1ccc(Cl)cc1Cl)C(=O)O` (stereo not drawn) was run?
A: Its outcome is “inactive”.

Q: How did the outcome turn out when `CC(C)Oc1cc(-n2nc(C(C)(C)C)oc2=O)c(Cl)cc1Cl` was run?
A: Its outcome is “inactive”.

Q: How did the outcome turn out when `COP(N)(=O)SC` (stereo not drawn) was run?
A: The outcome was “inactive”.

Q: Which outcome does the source give for `O=C(Nc1ccccc1)Nc1ccnc(Cl)c1` here?
A: Its outcome is “inactive”.

Q: With `Cc1ccc(-c2c(Cl)nc(C#N)n2S(=O)(=O)N(C)C)cc1` as the compound, how does the outcome read?
A: The outcome was “inactive”.

Q: With `CCOC(=O)CC(SP(=S)(OC)OC)C(=O)OCC` (stereo not drawn) as the compound, how does the outcome read?
A: The outcome was “inactive”.

Q: With `CCCCNC(=O)n1c(NC(=O)OC)nc2ccccc21` as the compound, how does the outcome read?
A: The outcome was “inactive”.

Q: How did the outcome turn out when `CN(C)C(=S)SSC(=S)N(C)C` was run?
A: The outcome was “inactive”.

Q: `CCOP(=S)(OCC)SCn1c(=O)oc2cc(Cl)ccc21` was tested. Which outcome did it give?
A: The outcome was “inactive”.

Q: With `CCOc1cc(Oc2ccc(C(F)(F)F)cc2Cl)ccc1[N+](=O)[O-]` as the compound, how does the outcome read?
A: Its outcome is “inactive”.

Q: `C=CCC1=C(C)[C@@H](OC(=O)[C@@H]2[C@@H](C=C(C)C)C2(C)C)CC1=O` was tested. Which outcome did it give?
A: Its outcome is “inactive”.

Q: With `COC(=O)N(OC)c1ccccc1COc1ccn(-c2ccc(Cl)cc2)n1` as the compound, how does the outcome read?
A: Its outcome is “inactive”.

Q: `C=CCC1=C(C)C(OC(=O)C2C(C=C(C)C)C2(C)C)CC1=O` (stereo not drawn) was tested. Which outcome did it give?
A: The outcome was “inactive”.

Q: How did the outcome turn out when `CCNc1nc(Cl)nc(NC(C)C)n1` was run?
A: The outcome was “inactive”.

Q: `COC(=O)C(C)Oc1ccc(Oc2ccc(Cl)cc2Cl)cc1` (stereo not drawn) was tested. Which outcome did it give?
A: The outcome was “inactive”.
